Reference: article PMC7862700, “An all-to-all approach to the identification of sequence-specific readers for epigenetic DNA modifications on cytosine”

How the values were obtained:
Assay in all cases: DAPPL (digital affinity profiling via proximity ligation, sequencing); 10 mM Tris-HCl pH 7.5, 50 mM NaCl, 1 mM DTT, 4% glycerol, room temperature, 30 min; GST-TFs on glutathione beads, 16-mer random dsDNA library, 0.1% formaldehyde crosslink after washing; high values mean tight binding
Conditions in all cases: protein: recombinant; tags: N-terminal GST; dsDNA, one strand shown
ELK1 = biological target: T1, ELK1 (Homo sapiens, UniProt P19419 1-428)
T1 sequence: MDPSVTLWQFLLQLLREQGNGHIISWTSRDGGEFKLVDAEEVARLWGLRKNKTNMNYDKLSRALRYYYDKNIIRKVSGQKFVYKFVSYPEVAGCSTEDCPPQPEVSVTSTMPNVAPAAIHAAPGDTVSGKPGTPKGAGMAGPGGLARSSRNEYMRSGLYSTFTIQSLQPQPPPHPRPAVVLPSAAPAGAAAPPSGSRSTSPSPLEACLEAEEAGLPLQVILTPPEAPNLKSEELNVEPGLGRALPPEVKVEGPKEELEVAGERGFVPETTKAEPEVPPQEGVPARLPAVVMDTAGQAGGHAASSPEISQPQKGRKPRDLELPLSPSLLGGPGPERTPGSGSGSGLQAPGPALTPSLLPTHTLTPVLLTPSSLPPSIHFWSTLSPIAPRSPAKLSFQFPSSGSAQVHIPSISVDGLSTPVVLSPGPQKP
Outline: (§1)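 A tag-only sample was pooled with DNA-barcoded human transcription factors that had been expressed in yeast as GST fusions and captured on glutathione beads. The pools were incubated for 30 min at room temperature with 200 nmole of a random double-stranded 16-mer DNA library in Tris/NaCl/DTT/glycerol buffer, then washed, crosslinked with 0.1% formaldehyde, proximity-ligated (BsaI/T4 ligase, 1 h, 37 °C), PCR-amplified and sequenced on an Illumina NextSeq500. Binding signal is each hexamer's read frequency for a factor divided by its frequency for the tag-only sample.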

GABPA = biological target: T2, GABPA (Homo sapiens, UniProt Q06546 1-454)
T2 sequence: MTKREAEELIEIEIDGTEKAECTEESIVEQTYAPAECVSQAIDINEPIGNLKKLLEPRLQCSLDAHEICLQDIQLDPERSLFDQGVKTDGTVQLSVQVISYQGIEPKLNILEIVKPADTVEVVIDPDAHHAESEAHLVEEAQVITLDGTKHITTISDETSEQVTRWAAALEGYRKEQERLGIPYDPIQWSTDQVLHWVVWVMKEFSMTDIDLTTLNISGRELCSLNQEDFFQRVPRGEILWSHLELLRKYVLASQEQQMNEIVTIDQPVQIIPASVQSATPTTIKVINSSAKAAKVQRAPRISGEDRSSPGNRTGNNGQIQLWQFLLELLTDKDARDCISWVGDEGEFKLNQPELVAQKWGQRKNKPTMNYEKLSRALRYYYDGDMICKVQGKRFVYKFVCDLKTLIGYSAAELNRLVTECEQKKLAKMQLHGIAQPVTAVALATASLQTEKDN
Outline: as §1

ERG = biological target: T3, ERG (Homo sapiens, UniProt P11308 1-479)
T3 sequence: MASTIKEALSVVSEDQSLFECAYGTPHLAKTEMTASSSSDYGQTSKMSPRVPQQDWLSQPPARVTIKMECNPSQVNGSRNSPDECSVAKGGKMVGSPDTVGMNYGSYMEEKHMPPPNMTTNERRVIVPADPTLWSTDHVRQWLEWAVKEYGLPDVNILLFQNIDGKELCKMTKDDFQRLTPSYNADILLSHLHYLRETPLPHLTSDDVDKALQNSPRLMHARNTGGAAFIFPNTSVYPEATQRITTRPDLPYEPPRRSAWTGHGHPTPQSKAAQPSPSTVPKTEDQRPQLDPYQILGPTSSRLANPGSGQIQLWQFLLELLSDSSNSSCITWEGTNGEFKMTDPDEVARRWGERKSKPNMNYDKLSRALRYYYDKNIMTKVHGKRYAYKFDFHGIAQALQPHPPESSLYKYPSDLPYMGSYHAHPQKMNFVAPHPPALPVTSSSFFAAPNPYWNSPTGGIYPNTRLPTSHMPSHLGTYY
Outline: as §1

ELF1 = ELF1 (Homo sapiens, UniProt P32519 1-619)
ELF1, sequence (P32519 whole entry): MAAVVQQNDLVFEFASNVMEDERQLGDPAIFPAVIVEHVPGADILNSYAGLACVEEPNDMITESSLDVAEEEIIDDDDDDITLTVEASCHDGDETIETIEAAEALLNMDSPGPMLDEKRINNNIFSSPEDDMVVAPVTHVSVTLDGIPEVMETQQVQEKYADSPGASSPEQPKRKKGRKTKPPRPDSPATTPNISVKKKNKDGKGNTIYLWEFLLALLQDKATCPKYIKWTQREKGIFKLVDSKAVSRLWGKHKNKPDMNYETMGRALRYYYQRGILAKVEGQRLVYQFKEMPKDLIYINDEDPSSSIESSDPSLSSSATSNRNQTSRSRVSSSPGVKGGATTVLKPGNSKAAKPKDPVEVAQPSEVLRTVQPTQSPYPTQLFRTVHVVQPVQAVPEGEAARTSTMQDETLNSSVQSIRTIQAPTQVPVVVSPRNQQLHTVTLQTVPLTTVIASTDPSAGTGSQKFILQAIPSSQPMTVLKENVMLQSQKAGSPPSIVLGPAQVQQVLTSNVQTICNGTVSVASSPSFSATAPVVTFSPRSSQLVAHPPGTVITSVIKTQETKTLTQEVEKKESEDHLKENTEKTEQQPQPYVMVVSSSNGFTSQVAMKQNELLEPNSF
Outline: as §1

EHF = biological target: T4, EHF (Homo sapiens, UniProt Q9NZC4 1-300)
T4 sequence: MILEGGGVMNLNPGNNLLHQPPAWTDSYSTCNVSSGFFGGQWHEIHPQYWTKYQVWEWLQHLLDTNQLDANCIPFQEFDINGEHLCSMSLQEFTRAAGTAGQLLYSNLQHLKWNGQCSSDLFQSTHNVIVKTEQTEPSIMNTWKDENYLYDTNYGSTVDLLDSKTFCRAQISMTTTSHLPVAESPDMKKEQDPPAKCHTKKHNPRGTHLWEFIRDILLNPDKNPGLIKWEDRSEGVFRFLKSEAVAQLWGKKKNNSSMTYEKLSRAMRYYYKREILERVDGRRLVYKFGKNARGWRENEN
Outline: as §1

SPIB = SPIB (Homo sapiens, UniProt Q01892 1-262)
SPIB, sequence (Q01892 whole entry): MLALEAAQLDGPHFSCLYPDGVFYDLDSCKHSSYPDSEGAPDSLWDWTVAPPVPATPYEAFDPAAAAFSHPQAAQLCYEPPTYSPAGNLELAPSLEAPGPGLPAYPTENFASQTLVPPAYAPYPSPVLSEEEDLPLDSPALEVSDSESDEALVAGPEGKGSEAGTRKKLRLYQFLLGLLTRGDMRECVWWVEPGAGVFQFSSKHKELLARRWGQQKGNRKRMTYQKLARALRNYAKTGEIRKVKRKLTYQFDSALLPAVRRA
Outline: as §1

FEV = biological target: T5, FEV (Homo sapiens, UniProt Q99581 1-238)
T5 sequence: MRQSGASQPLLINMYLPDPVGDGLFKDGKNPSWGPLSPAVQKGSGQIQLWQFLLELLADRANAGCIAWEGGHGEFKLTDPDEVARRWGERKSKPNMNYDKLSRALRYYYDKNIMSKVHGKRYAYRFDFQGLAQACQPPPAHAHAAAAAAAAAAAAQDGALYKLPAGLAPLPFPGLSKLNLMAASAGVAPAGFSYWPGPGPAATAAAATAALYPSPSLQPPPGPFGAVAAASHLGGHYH
Outline: as §1

ETV5 = ETV5 (Homo sapiens, UniProt P41161 1-510)
ETV5, sequence (P41161 whole entry): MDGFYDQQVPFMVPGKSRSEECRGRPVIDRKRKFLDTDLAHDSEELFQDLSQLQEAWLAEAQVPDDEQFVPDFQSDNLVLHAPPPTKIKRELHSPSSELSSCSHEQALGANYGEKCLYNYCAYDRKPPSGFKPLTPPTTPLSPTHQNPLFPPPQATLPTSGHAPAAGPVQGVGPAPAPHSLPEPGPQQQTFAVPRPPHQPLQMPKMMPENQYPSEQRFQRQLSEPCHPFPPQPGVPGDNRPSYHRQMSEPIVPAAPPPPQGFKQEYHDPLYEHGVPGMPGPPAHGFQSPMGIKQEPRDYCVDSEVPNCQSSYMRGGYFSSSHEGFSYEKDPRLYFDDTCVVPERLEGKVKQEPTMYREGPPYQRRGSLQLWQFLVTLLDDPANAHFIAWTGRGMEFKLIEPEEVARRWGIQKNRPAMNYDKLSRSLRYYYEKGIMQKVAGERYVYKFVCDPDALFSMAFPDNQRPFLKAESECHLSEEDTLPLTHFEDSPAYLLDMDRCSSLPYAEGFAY
Outline: as §1

ELF4 = ELF4 (Homo sapiens, UniProt Q99607 1-663)
ELF4, sequence (Q99607 whole entry): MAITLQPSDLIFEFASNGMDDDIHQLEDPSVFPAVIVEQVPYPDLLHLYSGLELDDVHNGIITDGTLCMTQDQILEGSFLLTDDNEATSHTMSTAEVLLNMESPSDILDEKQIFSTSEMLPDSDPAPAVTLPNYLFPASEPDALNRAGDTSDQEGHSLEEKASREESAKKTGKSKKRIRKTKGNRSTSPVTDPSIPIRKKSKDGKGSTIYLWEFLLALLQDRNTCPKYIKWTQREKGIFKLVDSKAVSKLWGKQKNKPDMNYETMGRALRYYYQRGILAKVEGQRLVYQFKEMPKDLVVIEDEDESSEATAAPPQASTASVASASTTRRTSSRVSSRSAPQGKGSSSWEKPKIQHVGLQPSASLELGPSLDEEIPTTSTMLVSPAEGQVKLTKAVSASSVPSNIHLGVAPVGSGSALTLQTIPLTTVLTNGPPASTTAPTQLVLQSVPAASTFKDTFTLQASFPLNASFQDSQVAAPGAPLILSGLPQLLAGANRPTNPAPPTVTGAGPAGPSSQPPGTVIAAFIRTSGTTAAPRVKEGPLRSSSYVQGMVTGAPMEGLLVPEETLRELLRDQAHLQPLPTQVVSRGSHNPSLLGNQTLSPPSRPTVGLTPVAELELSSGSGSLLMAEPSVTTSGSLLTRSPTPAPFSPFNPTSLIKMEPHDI
Outline: as §1

ELK4 = biological target: T6, ELK4 (Homo sapiens, UniProt P28324-2 1-405)
T6 sequence: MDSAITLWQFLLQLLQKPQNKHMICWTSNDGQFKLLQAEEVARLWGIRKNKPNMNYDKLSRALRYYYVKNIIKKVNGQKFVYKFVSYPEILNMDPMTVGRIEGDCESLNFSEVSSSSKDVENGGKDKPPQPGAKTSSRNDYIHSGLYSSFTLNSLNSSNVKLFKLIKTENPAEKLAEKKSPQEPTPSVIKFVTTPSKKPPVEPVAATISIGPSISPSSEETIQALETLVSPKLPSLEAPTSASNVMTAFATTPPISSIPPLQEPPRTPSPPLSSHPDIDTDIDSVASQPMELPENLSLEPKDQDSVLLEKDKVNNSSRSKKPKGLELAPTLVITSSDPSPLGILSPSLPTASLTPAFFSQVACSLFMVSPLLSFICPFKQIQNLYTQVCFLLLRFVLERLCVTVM
Outline: as §1

## TCAAGT
ELK1
  binding signal: 1.14 fold enrichment (6-mer frequency, TF over GST control)
GABPA
  binding signal: 1.07 fold enrichment (6-mer frequency, TF over GST control)
ERG
  binding signal: 1.04 fold enrichment (6-mer frequency, TF over GST control)
ELF1
  binding signal: 1.02 fold enrichment (6-mer frequency, TF over GST control)
EHF
  binding signal: 1.12 fold enrichment (6-mer frequency, TF over GST control)
SPIB
  binding signal: 1.08 fold enrichment (6-mer frequency, TF over GST control)
FEV
  binding signal: 1.05 fold enrichment (6-mer frequency, TF over GST control)
ETV5
  binding signal: 1.07 fold enrichment (6-mer frequency, TF over GST control)
ELF4
  binding signal: 1.13 fold enrichment (6-mer frequency, TF over GST control)
ELK4
  binding signal: 1.19 fold enrichment (6-mer frequency, TF over GST control)
